Source: PubChem
NPC1 prom act: qHTS Assay for NPC1 Promoter Activators; 320,000 compounds, 2.4% hits; Potency, µM (highest dose often 9.22 µM), for the others: top-dose activation, hits mostly activators; Huh7 NPC1 promoter luciferase reporter, 24 h; also: % of control where 0% means no effect; nearly all actives have a fitted effect of over 60% in size
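Cells: Huh7 expressing luciferase under the NPC1 promoter, 1500/well. Seeded 2 h, compound added, incubated 24 h at 37 °C. Luciferase reagent, 10 min ambient, then luminescence.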
FLuc modulator: qHTS profiling assay for firefly luciferase inhibitor/activator using purifed enzyme and Km concentrations of substrates (counterscreen for miR-21 project); purified FLuc, Km substrates, luminescence inhibition; Potency, µM (doses to about 57.5 µM), for the others: at the highest dose activity change, negative = inhibition, hits mostly inhibitors; 360,000 compounds, 6.9% hits; AID 588342, 2011;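 also: plate controls were vehicle for no effect and reference inhibitor for full effect; nearly all actives have a fitted effect of over 55% in size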
Target sequence (P08659 whole entry, looked up): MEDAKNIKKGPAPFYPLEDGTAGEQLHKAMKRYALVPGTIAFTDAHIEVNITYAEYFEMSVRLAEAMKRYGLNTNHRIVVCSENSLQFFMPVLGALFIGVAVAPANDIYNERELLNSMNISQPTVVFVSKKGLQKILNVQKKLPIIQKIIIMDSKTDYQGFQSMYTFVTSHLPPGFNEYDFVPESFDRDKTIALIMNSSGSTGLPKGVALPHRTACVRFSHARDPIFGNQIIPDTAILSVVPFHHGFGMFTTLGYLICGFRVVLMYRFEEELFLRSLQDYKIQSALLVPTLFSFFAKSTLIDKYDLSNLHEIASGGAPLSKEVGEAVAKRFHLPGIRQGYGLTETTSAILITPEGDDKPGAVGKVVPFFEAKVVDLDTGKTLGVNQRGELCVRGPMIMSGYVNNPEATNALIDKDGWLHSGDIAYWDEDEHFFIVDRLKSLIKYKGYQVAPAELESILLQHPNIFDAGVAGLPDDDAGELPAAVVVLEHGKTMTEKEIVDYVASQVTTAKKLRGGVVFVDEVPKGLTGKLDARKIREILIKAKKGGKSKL
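Purified P. pyralis luciferase, 10 nM final, with Km-level 10 uM D-luciferin and 10 uM ATP in 50 mM Tris acetate pH 7.5, 10 mM Mg acetate, 0.01% Tween-20, 0.05% BSA; 6-point qHTS titration about 60 µM downward; luminescence read.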
ELG1 genotoxic: qHTS screen for small molecules that induce genotoxicity in human embryonic kidney (HEK293T) cells expressing luciferase-tagged ELG1; Potency, µM (doses to about 46 µM), for the others: at the highest dose activity change, positive = activation, hits mostly activators; 330,000 compounds, 1.3% hits; HEK293T ELG1-luciferase reporter, luminescence, 16 h; also: % of control where 0% means no effect; nearly all actives have a fitted effect of over 60% in size
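Reporter readout depends on ELG1 protein level, which increases with genetic stress. After 16 hr compound exposure at 37 °C, luciferase activity was quantified using ONE-Glo.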
SMN2 splice up: qHTS Assay for Enhancers of SMN2 Splice Variant Expression | HEK293 SMN2-luciferase splicing reporter, luminescence, 30-36 h | Potency, µM (titrated, usually from 46.1 µM), for inactives: at the highest dose activity change, positive = activation, actives largely listed as activators | 210,000 compounds, 2.8% hits | AID 1458, 2008; also: % of control where 0% means no effect; nearly all actives have a fitted effect of over 55% in size
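HEK293 cells carry an SMN2 […]–luciferase reporter in which exon 7 inclusion puts luciferase in frame. Cells were plated 10-12 h before compound addition, then incubated 30-36 h at 37C. ONE-Glo luminescence was read; sodium butyrate at 4.5 mM final served as control.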
ELG1 DNA repair: qHTS screen for small molecules that inhibit ELG1-dependent DNA repair in human embryonic kidney (HEK293T) cells expressing luciferase-tagged ELG1; HEK293T ELG1-luciferase reporter, luminescence, 16 h; DNA damage induced by 5-fluorouridine; Potency, µM (top dose mostly 46.1 µM), without a hit: top-dose activity change, negative = inhibition, usual class: inhibitors; 330,000 compounds, 2.3% hits; AID 504467, 2011; also: % is scaled to controls: 0 for no effect and ±100 for the full control effect; nearly all actives have a fitted effect of over 55% in size
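Quantitative HTS, concentration-response format. 2,000 cells/well co-treated with 5-fluorouridine and compound, 16 hr in 5% CO2 at 37 °C; ONE-Glo luminescence read after 30 min.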
Rab9 prom act: qHTS Assay for Rab9 Promoter Activators; 320,000 compounds, 2.8% hits; Huh7 Rab9 promoter-luciferase reporter, luminescence, 24 h; AID 485297, 2010; Potency, µM (series often up to 9.22 µM), without a hit: top-dose activation, negative = inhibition, hits mostly activators; also: % of control where 0% means no effect; nearly all actives have a fitted effect of over 60% in size
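Huh7 cells stably carrying a Rab9 promoter-luciferase reporter, 1500 cells per well in OP-MEM I with 10% FBS, treated with compound 24 hours at 37C. Luciferase activity read by luminescence after 10 minutes with Amplite reagent.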
* hit, by the source's call; u = inconclusive; x = no result given; [ ] = remark or other dose. The list is not random: actives were taken first. Their share in the collection is about 9.4%. Calls follow the shape of the dose curve; as a rule, active = well fitted curve in the direction sought with a large enough effect; inconclusive = small, poorly fitted or top-dose-only effect, or another doubt; inactive = no such curve, though single readings can be large; an effect the other way counts as inactive or inconclusive. Potency is read from the fitted curve at half-maximal effect.

SMILES	NPC1 prom act	FLuc modulator	ELG1 genotoxic	SMN2 splice up	ELG1 DNA repair	Rab9 prom act
Cc1ccc(OCCSc2nc3ccccc3n2CC(=O)N2CCOCC2)cc1	x	-9.9%	x	x	x	x
COc1cc(C2CC(=O)Nc3ccccc3S2)cc(OC)c1OC (stereo unspecified)	-2.4%	3.6%	-25.9%	6.6%	10µM*	-6.4%
c1ccc(-c2cc(-c3nnc4n3N=C(c3ccc5ccccc5c3)CS4)[nH]n2)cc1	1.6%	u	u	11.2µM*	u	-0.3%
O=C(Nc1nc(=O)c2ccccc2s1)c1ccc(F)cc1	u	2.13µM*	u	14.1µM*	u	3.16µM*
Cn1c(SCc2ccc(F)cc2)nnc1-c1ccccn1	4.47µM*	u	u	u	u	2.24µM*
CCOc1ccc(Nc2nc(NCc3ccco3)nc(N)c2[N+](=O)[O-])cc1	1.5%	1.8%	5.1%	x	24.2%	-0.1%
O=C(CC1CCCC1)Nc1ccc(Br)cc1	u	16.9µM*	u	x	u	u
CCOC(=O)C1CCCN(C(=O)c2cn(C)c3ccc(S(=O)(=O)N4CCCC4)cc3c2=O)C1 (stereo unspecified)	-0.4%	-1.1%	1.6%	11.2µM*	-6.6%	-8.5%
C=CCOc1ccc(-c2nc3c(c(=O)[nH]c(=O)n3CCC)n2CCCC)cc1	-2.1%	1.7%	0.2%	x	-0.4%	-2.4%
CCOC(=O)c1cccc(NC(=O)CN2C(=O)CC(C)(C)Sc3ccccc32)c1	x	-17.5%	x	0.7%	x	x
Cc1ccc2c(c1)N(C(=O)N1CCC(C(=O)NCc3cccc(Br)c3)CC1)CCO2	x	-18.1%	x	x	x	x
COc1ccc(-c2nc(NC(=O)C3CC(=O)N(Cc4ccco4)C3)sc2C)cc1 (stereo unspecified)	-2.0%	-1.9%	-3.9%	x	0.0%	-15.9%
Cc1cccc(C(=O)NC(C(=O)Nc2nc(-c3ccccn3)cs2)C(C)C)c1 (stereo unspecified)	-12.2%	-5.2%	13.0%	-54.2%	2.91µM*	-9.5%
Cc1ccc2nc(-c3ccncc3)c(Nc3ccccc3C)n2c1	x	-1.8%	x	11.2µM*	x	x
O=[N+]([O-])c1ccc(C2Oc3ccccc3C3CC(c4ccccc4)=NN32)s1 (stereo unspecified)	-1.6%	9.53µM*	u	25.1µM*	u	20.4%
COc1cccc(C2=CC(c3ccccc3F)n3ncc(C(=O)Nc4ccc(C)cc4)c3N2)c1 (stereo unspecified)	x	-0.8%	x	x	x	x
CC(=O)c1ccc(NC(=O)Nc2ccc(Cl)cc2)cc1	1.41µM*	12µM*	2.06µM*	12.6µM*	u	1.41µM*
COc1ccc(NC(=O)COc2ccccc2C)cc1S(=O)(=O)N1CCCCC1	-11.9%	0.3%	-6.1%	x	u	-9.3%
CCOc1ccc(-n2c(SCc3cc(=O)oc4cc(C)ccc34)nnc2-c2cccnc2)cc1	-3.4%	1.9%	1.3%	-7.7%	-6.8%	-1.3%
Cc1cccc(NC(=O)C(=O)N/N=C/c2ccncc2)c1	-1.5%	-10.0%	2.0%	10.0%	-0.1%	-1.9%
CC(C)(C)c1ccc(OCCC(=O)OCC(=O)NC2CCCCC2)cc1	0.8%	16.9µM*	1.8%	x	-1.6%	1.9%
Cc1cc(C)c(S(=O)(=O)NCc2csc(-c3ccccc3)n2)c(C)c1	x	-19.4%	x	2.8%	x	x
Cc1cc(C)cc(NC(=O)CCc2c(C)nn(-c3ccc(N4CCOCC4)nn3)c2C)c1	7.6%	15.1µM*	2.7%[9.26 µM]	x	-12.7%	8.4%
CCN1C(=O)N/C(=C/c2cc(C)n(Cc3ccccc3)c2C)C1=O	u	3.38µM*	18.4%	29.9%	u	u
Nc1nonc1-c1noc(-c2ccccc2Br)n1	13.3%	16.9µM*	u	u	u	4.7%
SMILES	NPC1 prom act	FLuc modulator	ELG1 genotoxic	SMN2 splice up	ELG1 DNA repair	Rab9 prom act
COc1ccc2sc(NCc3ccccc3)nc2c1	2.24µM*	6.01µM*	u	x	u	3.55µM*
O=C(Nc1ccc(C(=O)OCc2cc(=O)n3nc(C4CC4)sc3n2)cc1)c1cccc(F)c1	x	0.2%	x	x	x	x
CC(C)(C)C(=O)Nc1cccc(-c2nc3ccccc3c(=O)o2)c1	u	15.1µM*	10.7%	-2.7%	u	u
c1csc(-c2nc3ccccc3[nH]2)c1	u	30.1µM*	15.0%	12.6µM*	u	u
O=C(CC1(O)C(=O)N(CCc2ccccc2)c2ccc(Br)cc21)c1ccccc1O (stereo unspecified)	x	-13.2%	x	-14.0%	x	x
COc1ccc(C(=O)n2nc(-c3ccc(OC)cc3)nc2N)cc1	-8.2%	-1.1%	6.3%	22.6%	-0.3%	-0.3%
Cc1ccc(CCNC(=O)c2ccc3c(=O)n(-c4ccccc4)c(=O)[nH]c3c2)cc1	x	-0.8%	x	-19.5%	x	x
CCOC(=O)c1sc2nc3c(cc2c1N)COC(C(C)C)C3 (stereo unspecified)	0.794µM*	0.12µM*	0.13µM*	-84.1%	u	u
CCCCc1ccc(NC(=O)CSc2nnc3[nH]c(=O)cc(C)n23)cc1	x	15.1µM*	x	x	x	x
COc1cccc2c1C(=O)c1c(O)c3c(c(O)c1C2=O)C[C@@](O)(C(C)=O)C[C@@H]3O[C@H]1C[C@H](N)[C@H](O)[C@H](C)O1	-34.9%	u	-12.4%	-113.2%	3.26µM*	-35.2%
COCCNC(=S)N1CCc2cc(OC)c(OC)cc2C1COc1ccc(F)cc1 (stereo unspecified)	-6.3%	-0.8%	-1.7%	9.8%	16.4µM*	4.0%
CCCCn1c(-c2ccsc2)nc2c1c(=O)[nH]c(=O)n2CCC	-1.1%	3.4%	u	25.8%	u	-1.7%
O=C(Nc1nc2c(s1)COc1ccccc1-2)c1cccs1	15.7%	13.5µM*	0.2%	-17.7%	-16.5%	10.1%
O=C(Nc1nccs1)c1ccc(N2C(=O)[C@@H]3[C@H](C2=O)[C@H]2C=C[C@@H]3C2)cc1	2.51µM*	26.9µM*	u	x	u	3.55µM*
CC(C)c1cc(C(=O)NCCc2ccccc2)no1	3.16µM*	16.9µM*	u	x	u	2.24µM*
Cc1c(-c2ccccc2)n(-c2ccc(Cl)cc2)c2nc3c(c(=O)n(C)c(=O)n3C)n12	x	4.7%	x	x	x	x
CC(=O)c1c(C)[nH]c(C(=O)Nc2ccc(C)cn2)c1C	0.708µM*	0.426µM*	u	0.794µM*	u	0.251µM*
CCc1cccc(C)c1NC(=O)Cn1cc2c(n1)CCCCC2	x	6.8%	x	-6.7%	x	x
CC(Oc1ccccc1)C(=O)Nc1cccc(-c2nc3ccccc3[nH]2)c1 (stereo unspecified)	-0.4%	12µM*	-4.5%	x	-18.1%	-0.5%
CCC(NC(=O)c1cc(COc2c(F)cccc2F)on1)c1ccncc1 (stereo unspecified)	8.7%	-3.5%	-3.2%	x	u	-0.7%
c1ccc(OCCOc2ncnc3sccc23)cc1	25.5%	u	16.4µM*	u	u	2.82µM*
Cc1ccc(NC(=O)CC(C)S(=O)(=O)c2ccc3c(c2)NC(=O)CO3)cc1Cl (stereo unspecified)	x	2.1%	x	x	x	x
O=C1CCCCCN1Cc1nnc(SCc2nc3ccccc3s2)n1-c1ccccn1	18.3%	7.57µM*	u	-32.4%	u	u
